Assay results as given in PubChem BioAssay (Tox21).
Inconclusive results are not listed. The source made the active and inactive calls. Unless noted, calls follow the shape of the dose curve; as a rule, active = well fitted curve in the direction sought with a large enough effect in the repeat runs; inconclusive = weak or mixed curves; inactive = no such curve, though single readings can be large; an effect the other way counts as inactive or inconclusive.

Tests used:
[1] = qHTS assay to identify small molecule antagonists of the vitamin D receptor (VDR) signaling pathway - cell viability counter screen (AID 743225); also: nearly all actives have a fitted effect of over 50% in size
Summary of the method: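 VDR-bla HEK 293T cells, 4 h pre-incubation at 37C, then compound plus 1-alpha,25-dihydroxyvitamin D3 (3 nM final) for 16 h. After the beta-lactamase FRET read, CellTiter-Glo was added to the same wells; luminescence after 30 min at room temperature.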

[2] = qHTS assay to identify small molecule agonists of the NFkB signaling pathway (AID 1159509; active = well fitted curve in the direction sought with a large enough effect in the signal ratio in the repeat runs, not every such curve was filed as active; the % refers to the signal ratio; also: series mostly up to about 61 µM)
Summary of the method: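 NFkB-bla ME-180 cells with a beta-lactamase reporter under an NF-kB response element were plated overnight, treated with compounds in DMSO for 5 hr at 37 C, then loaded with FRET substrate for 1.5 hr at room temperature.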

[3] = qHTS assay to identify small molecule agonists of the NFkB signaling pathway - cell viability counter screen (AID 1159515; calls by dose curve; also: series mostly up to about 61 µM; nearly all actives have a fitted effect of over 55% in size)
Summary of the method: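 Viability in NFkB-bla ME-180 cells was measured by CellTiter-Glo luminescence, 30 min room temperature, in wells already treated 5 hr with compounds and read for reporter FRET.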

[4] = qHTS assay to identify small molecule agonists of the endoplasmic reticulum stress response signaling pathway - cell viability counter screen (AID 1159517; calls by dose curve;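 also: HeLa cells carrying an ER stress response element beta-lactamase reporter; series mostly up to about 61 µM; nearly all actives have a fitted effect of over 50% in size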)
Summary of the method: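 Luminescence readout: CellTiter-Glo, 30 min RT, same wells as the ESRE-bla reporter read. HeLa ESRE-bla, 1,500 cells/well, o/n 37 C; cpd 5 hr 37 C/5% CO2.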

[5] = qHTS assay to identify small molecule antagonists of the retinoid-related orphan receptor gamma (ROR-gamma) signaling pathway - cell viability counter screen (AID 1159520); also: nearly all actives have a fitted effect of over 50% in size
Summary of the method: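 Tet-on ROR gamma CHO cells (1,000/well) were plated 4 hr, given compounds in DMSO for 2 hr at 37 C, then induced with 1 uM final doxycycline for 16 hr. Viability was read as ATP by CellTiter-Glo luminescence after 30 min.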

[6] = target: Nuclear receptor ROR-gamma (Homo sapiens) (UniProt P51449); test: qHTS assay to identify small molecule antagonists of the retinoid-related orphan receptor gamma (ROR-gamma) signaling pathway (AID 1159521;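 also: CHO cells with doxycycline inducible ROR-gamma driving an RORE luciferase reporter; top concentration of the series differs between compounds; nearly all actives have a fitted effect of over 50% in size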)
Summary of the method: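 Tet-on RORγ CHO cells carrying a ROR response element–luciferase reporter were pretreated with compounds for 2 h, then induced with 1 uM (final) doxycycline hyclate for 16 h at 37 C. Antagonism was read as decreased ONE-Glo luminescence.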

[7] = qHTS assay to identify small molecule agonists of the AP-1 signaling pathway - cell viability counter screen (AID 1159525; calls by dose curve; also: nearly all actives have a fitted effect of over 55% in size)
Summary of the method: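 ME-180 AP-1-bla, 2500 cells/well, Opti-MEM + 0.5% dialyzed FBS; overnight 37 °C; cpd 15-pt titration, 5 h 37 °C; CellTiter-Glo 30 min RT; luminescence read; normalised to TOAB and DMSO controls.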

[8] = qHTS assay to identify small molecule agonists of the AP-1 signaling pathway (AID 1159526; calls by dose curve)
[9] = target: Retinoic acid receptor RXR-alpha (Homo sapiens) (UniProt P19793); test: qHTS assay to identify small molecule agonists of the RXR signaling pathway (AID 1159527; calls by dose curve; also: nearly all actives have a fitted effect of over 35% in size; also: potency is read from the fitted curve at half-maximal effect)
Summary of the method: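 GeneBLAzer RXR-alpha-UAS-bla HEK 293T cells in medium with 2% charcoal-stripped FBS, pre-incubated 5 hr at 37 C, then exposed to compounds 16 hr. Beta-lactamase reporter read by FRET substrate, 2 hr room temperature, 460/530 nm emission.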

[10] = qHTS assay to identify small molecule agonists of the RXR signaling pathway - cell viability counter screen (AID 1159529)
Summary of the method: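 RXR-alpha-UAS-bla HEK 293T cells in medium with 2% charcoal-stripped FBS were preincubated 5 hr, then exposed to compounds for 16 hr at 37 C. Viability was read as CellTiter-Glo luminescence after 30 min at room temperature.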

[11] = qHTS assay to identify small molecule antagonists of the retinoid acid receptor (RAR) signaling pathway - cell viability counter screen (AID 1159551); also: nearly all actives have a fitted effect of over 35% in size
Summary of the method: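 Following overnight attachment, C3RL4 reporter cells received DMSO-dissolved compounds and then retinol (1 uM final). Six hours later at 37 C, ATP content was measured by CellTiter-Glo luminescence.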

[12] = qHTS assay to identify small molecule antagonists of the retinoic acid receptor (RAR) signaling pathway (AID 1159552; also: nearly all actives have a fitted effect of over 50% in size)
Summary of the method: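 RARE-luc C3RL4 cells; cpds + 1 uM (final) retinol, 6 hr, 37 C/5% CO2; luciferase reagent, 30 min RT, luminescence readout. Inhibitors of retinol-driven signal scored.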

[13] = qHTS assay to identify small molecule agonists of the retinoic acid receptor (RAR) signaling pathway (AID 1159553); also: potency is read from the fitted curve at half-maximal effect
Summary of the method: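 Cell line C3RL4, RARE luciferase reporter. Treatment: compounds in DMSO, 6 hr, 37 C, 5% CO2, after overnight plating. Detection: luminescence, 30 min RT after reagent.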

[14] = qHTS assay to identify small molecule antagonists of the estrogen related receptor (ERR) signaling pathway - cell viability counter screen (AID 1224818);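 also: series mostly up to about 46 µM; viability measured after 17.5 h of compound exposure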
Summary of the method: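 Here, ERR cells are plated at 2,000 cells per well, allowed 6 h to attach, and treated with compounds in DMSO for 17.5 h at 37 C. CellTiter-Fluor is then added and fluorescence read after 30 min.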

[15] = qHTS assay to identify small molecule antagonists of the estrogen related receptor signaling pathway with the pleiotropic PPARgamma coactivator (PGC) cell viability counter screen (AID 1224822;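 also: series mostly up to about 46 µM; viability read after 17.5 h compound exposure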)
Summary of the method: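 qHTS format, DMSO compound stocks pin-transferred onto PGC/ERR cells 6 h after plating; 17.5 h exposure at 37 C, then CellTiter-Fluor fluorescence.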

[16] = qHTS assay to identify small molecule antagonists of the estrogen related receptor (ERR) signaling pathway (AID 1224819)
Summary of the method: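 LOPAC library screened for antagonism as reduced One-Glo luminescence in ERR reporter cells (2,000/well). Compounds were added after 6 h pre-incubation and left 18 h at 37C; reading followed a 30 min room-temperature reagent step.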

[17] = qHTS assay to identify small molecule agonists of the estrogen related receptor (ERR) signaling pathway (AID 1224820)
Summary of the method: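 ERR reporter cells (NTP line) plated 2,000/well, incubated 6 h at 37 C/5% CO2, then pinned with compounds in DMSO and held 18 h at 37 C. One-Glo added; luminescence read after 30 min at room temperature.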

[18] = test system: estrogen-related receptor alpha (ERRalpha) with PGC-1alpha coactivator, human; test: qHTS assay to identify small molecule antagonists of the estrogen related receptor signaling pathway with the pleiotropic PPARgamma coactivator (PGC) (AID 1224821; calls by dose curve)
Summary of the method: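 Cells engineered for PGC/ERR signalling (line from NTP) were plated 6 h at 37 C/5% CO2, then exposed to DMSO-dissolved compound for 18 h at 37 C. Luciferase activity was read by One-Glo luminescence after 30 min at room temperature.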

[19] = qHTS assay to identify small molecule agonists of the estrogen related receptor signaling pathway with the pleiotropic PPARgamma coactivator (PGC) (AID 1224823)
Summary of the method: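 PGC/ERR reporter cells were seeded, rested 6 h at 37 C/5% CO2, then exposed to compounds in DMSO by pin transfer for 18 h at 37 C. Luciferase activity was read as luminescence after One-Glo reagent and 30 min at room temperature.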

Measured: Potency

Retinoic acid receptor RXR-alpha (Homo sapiens), sequence (P19793 whole entry, looked up): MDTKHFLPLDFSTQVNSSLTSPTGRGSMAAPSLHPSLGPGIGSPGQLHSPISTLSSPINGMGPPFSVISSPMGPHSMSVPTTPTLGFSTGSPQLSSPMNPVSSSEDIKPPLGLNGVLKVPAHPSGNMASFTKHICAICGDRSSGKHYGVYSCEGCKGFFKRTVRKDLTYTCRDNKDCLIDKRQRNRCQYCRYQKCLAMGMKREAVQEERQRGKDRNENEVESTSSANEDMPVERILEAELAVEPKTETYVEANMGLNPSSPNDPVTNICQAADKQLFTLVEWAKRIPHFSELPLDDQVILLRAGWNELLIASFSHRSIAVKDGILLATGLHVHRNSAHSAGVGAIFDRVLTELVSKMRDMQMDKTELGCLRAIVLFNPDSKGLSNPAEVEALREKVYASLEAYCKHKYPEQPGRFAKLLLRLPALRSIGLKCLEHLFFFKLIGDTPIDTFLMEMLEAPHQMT

O=C(O)CN1C(=O)c2cccc3cccc(c23)C1=O
inactive: [1] | [2] | [3] | [4] | [5] | [6] | [7] | [8] | [9] | [10] | [11]

COc1ccc(C)cc1
inactive: [1] | [2] | [3] | [4] | [5] | [6] | [7] | [8] | [9] | [11] | [12] | [13]

CC(C)(O)CCc1ccccc1
inactive: [1] | [2] | [3] | [4] | [5] | [6] | [7] | [8] | [9] | [10] | [11] | [12] | [13]

CC(=O)C(C)=O
inactive: [1] | [2] | [3] | [4] | [5] | [6] | [7] | [8] | [9] | [10] | [11] | [14] | [15]

Oc1cccc2[nH]ccc12
inactive: [1] | [2] | [3] | [4] | [5] | [6] | [7] | [8] | [9] | [10] | [11] | [12] | [13]

CCN(CC)c1cccc(O)c1
inactive: [1] | [2] | [3] | [4] | [5] | [6] | [7] | [8] | [9] | [11] | [12] | [13]

CC1=CC[C@@]23C[C@@H]1C(C)(C)[C@@H]2CC[C@H]3C
inactive: [1] | [2] | [3] | [4] | [5] | [6] | [7] | [8] | [9] | [10] | [11] | [12] | [13]

CCOC(=O)c1ccc(NC(=O)CN2CCCCC2)cc1
active: [13] 21.1 µM
inactive: [1] | [2] | [3] | [4] | [5] | [6] | [7] | [8] | [9] | [10] | [11] | [12]

CC12CC3CC(C)(C1)CC(N)(C3)C2
inactive: [1] | [2] | [3] | [4] | [5] | [6] | [7] | [8] | [9] | [10] | [11] | [13] | [14] | [16] | [17] | [18] | [15] | [19]

CC(=O)OCCC(C)CC(C)(C)C (stereo not drawn)
active: [9] 11 µM
inactive: [1] | [2] | [3] | [4] | [5] | [6] | [7] | [8] | [11]
